Source: PubChem
Only some compounds are listed: those with a hit (about 2.8% of all), similar ones and a draw of the others.
Shn3 inh set2: reduces Shn3 3'UTR luciferase signal in osteoblasts; 0.52% of 360,000 active; Clone20 osteoblast Shn3 3'UTR firefly luciferase, 24 h; inhibition, % at 12.5 µM;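 active = mean inhibition of at least 75% with every replicate also reaching 75%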;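 also: 0% = median of neutral control wells and 100% = pilot-screen positive control compound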
EBV LMP1 NFkB: reduces LMP1-driven NF-kappaB luciferase signal; inhibition, % at 12.5 µM; LMP1-induced NF-kappaB luciferase reporter cells, luminescence; AID 504558; 0.69% of 350,000 active; in the data active = inhibition above about 41%;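 also: 0% = neutral control wells and 100% = reference inhibitor control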
Peg3 prom inh: reduces Peg3 promoter-driven luciferase expression in HeLa | AID 588405 | inhibition, % at 20 µM | HeLa PEG-Prom luciferase reporter, luminescence, overnight | 1.7% of 360,000 active;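 active = inhibition of at least 50% at 20 µM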
HIF-2a block: blocks HIF-2a reporter activity. 786-0 RCC cells HIF-2a reporter, luciferase luminescence, overnight. inhibition, % at 18.8 µM. 0.72% of 360,000 active;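 active = inhibition of the luminescence signal of 40% or more relative to plate controls, in a single-dose primary screen at 18.75 µM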
MITF TRPM1 inh: inhibitors of MITF-driven TRPM1 promoter in melanoma cells. SK-MEL-5 TRPM1 promoter luciferase, 24 h. inhibition, % at 12.5 µM. 0.83% of 330,000 active. AID 488899;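 active = mean inhibition across replicates of 60% or more, whatever share of single replicates reaches that level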
PAX8 reporter: PAX8 transcriptional activity inhibition; 1.2% of 360,000 active; inhibition, % at 12.6 µM; RMG-I TPO-luciferase reporter, SteadyGlo, 24 h;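 active = mean replicate inhibition at least 60% with every replicate also reaching 60%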;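 also: luciferase light reporting Pax8 driven TPO promoter activity; plate controls were median of neutral control wells for no effect and mitoxantrone controls for full effect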
The depositor's hits bear a star; ! = not active in a repeat.

What do the screens show for `O=C(c1ccc2c(c1)OCO2)N1CC(=O)N2[C@H](CO)[C@@H](c3ccc(C#CCC4CCCC4)cc3)[C@@H]2C1`?
PAX8 reporter: 19

How did COc1ccc(C(C)=O)cc1COc1cccnc1[N+](=O)[O-] do in these assays?
Shn3 inh set2: -2; EBV LMP1 NFkB: 4; Peg3 prom inh: -9; HIF-2a block: -13; MITF TRPM1 inh: 8; PAX8 reporter: 14

Results for O=C(COC(=O)/C=C/c1ccc(OC(F)F)cc1)Nc1ccc2[nH]c(=O)[nH]c2c1 ?
Shn3 inh set2: 97*; EBV LMP1 NFkB: -28; Peg3 prom inh: 18; HIF-2a block: 7; MITF TRPM1 inh: -10; PAX8 reporter: -12

What do the screens show for `O=C(C1CCC1)N1CC(=O)N2[C@@H](CO)[C@@H](c3ccc(-c4ccccc4F)cc3)[C@@H]2C1`?
PAX8 reporter: -2

Results for C(=N\Nc1nc2ccccc2[nH]1)/c1cccc2cccnc12 ?
Shn3 inh set2: 78; EBV LMP1 NFkB: 71*; Peg3 prom inh: -84; HIF-2a block: -190; MITF TRPM1 inh: 14; PAX8 reporter: 4

How did Cc1c(P(=S)(c2ccccc2)c2ccccc2)[n+]2ccccc2n1CCc1ccccc1 do in these assays?
Shn3 inh set2: -1; Peg3 prom inh: 49; HIF-2a block: 7; PAX8 reporter: 89*

What do the screens show for `Cc1ccc2nc(-c3ccc(SCC(=O)Nc4nnc(C)s4)nc3)[nH]c2c1`?
Shn3 inh set2: -24; EBV LMP1 NFkB: -11; Peg3 prom inh: 99*; HIF-2a block: -35; MITF TRPM1 inh: -3

How did COc1cccc(S(=O)(=O)N[C@@H]2C=C[C@@H](CC(=O)NCc3ccc(Cl)cc3)O[C@@H]2CO)c1 do in these assays?
PAX8 reporter: 19

How did Cc1nnc(NC(=O)c2ccc(N3CCCC3=O)cc2)s1 do in these assays?
Shn3 inh set2: -50; EBV LMP1 NFkB: -23; Peg3 prom inh: -119; HIF-2a block: -138; MITF TRPM1 inh: -87; PAX8 reporter: -96

How did C[C@@H]1CN([C@H](C)CO)S(=O)(=O)c2ccc(C#CC3CCCC3)cc2O[C@H]1CN(C)C(=O)Nc1cc(F)ccc1F do in these assays?
PAX8 reporter: 51

What do the screens show for `CN(C)CCCNc1nc2cc(-c3cccc(Cl)c3)sc2c(=O)n1C`?
Shn3 inh set2: -15; Peg3 prom inh: 91*; HIF-2a block: -54; PAX8 reporter: -8

How did COc1ccc(S(=O)(=O)N[C@@H]2CC[C@H](CCn3cc(-c4cccc(F)c4)nn3)O[C@@H]2CO)cc1 do in these assays?
PAX8 reporter: 8

Results for O=C(Cc1ccccc1)N1CC[C@H]2[C@H](CO)Nc3ccc(-c4cccc(F)c4)cc3[C@H]21 ?
PAX8 reporter: 23

Results for C[C@@H](NC(=O)c1ncn2c1c(=O)[nH]c1ccc(Br)cc12)c1ccccc1 ?
Shn3 inh set2: 66; EBV LMP1 NFkB: -7; Peg3 prom inh: 79*; HIF-2a block: 7; PAX8 reporter: -7

Results for Cc1noc(C)c1NC(=O)Nc1ccc2c(c1)C(=O)N([C@H](C)CO)C[C@H](C)[C@H](CN(C)Cc1ccccc1)OCCCC[C@H](C)O2 ?
PAX8 reporter: 10

Results for COc1ccccc1NC(=O)N1CCCCN2[C@H](CO)[C@H](c3ccc(-c4ccc(C)cc4)cc3)[C@@H]2C1 ?
PAX8 reporter: 4

Results for CC(C)NC(=O)Nc1cccc2c1O[C@@H](CN(C)S(=O)(=O)c1ccc(Cl)cc1)[C@@H](C)CN([C@@H](C)CO)C2=O ?
PAX8 reporter: 19

Results for Cc1cccc(NC(=O)c2cnc3ccccn3c2=O)c1 ?
Shn3 inh set2: 12; EBV LMP1 NFkB: 51*; Peg3 prom inh: -10; HIF-2a block: -50; MITF TRPM1 inh: 14; PAX8 reporter: -224

What do the screens show for `CC(C)NC(=O)N(C)C[C@H]1OCCCC[C@H](C)Oc2ccc(NC(=O)Cc3ccccc3)cc2C(=O)N([C@H](C)CO)C[C@H]1C`?
PAX8 reporter: 6

How did COc1ccc(C(c2c(C)n(C)n(-c3ccccc3)c2=O)c2c(C)n(C)n(-c3ccccc3)c2=O)c(OC)c1OC do in these assays?
Shn3 inh set2: -10; EBV LMP1 NFkB: 80*; Peg3 prom inh: 8; HIF-2a block: 14; MITF TRPM1 inh: 24; PAX8 reporter: -15

How did COC1(OC)C=CC(=O)C=C1NC(=O)c1ccccc1OC(C)=O do in these assays?
Shn3 inh set2: 26; EBV LMP1 NFkB: -6; Peg3 prom inh: 50*; HIF-2a block: -2; MITF TRPM1 inh: 31; PAX8 reporter: 69*

Results for C[C@@H]1CN([C@@H](C)CO)C(=O)Cc2cc(NC(=O)Nc3ccc(F)cc3)ccc2O[C@@H]1CN(C)Cc1ccc(Cl)c(Cl)c1 ?
Shn3 inh set2: 27; EBV LMP1 NFkB: -16; Peg3 prom inh: 85*; HIF-2a block: -39; MITF TRPM1 inh: 20; PAX8 reporter: 81*

Results for O=C(Nc1ccc2cn[nH]c2c1)c1c(Cl)cccc1Cl ?
Shn3 inh set2: 14; EBV LMP1 NFkB: 0; Peg3 prom inh: -35; HIF-2a block: 7; MITF TRPM1 inh: -10; PAX8 reporter: 14

Results for CCOC(=O)Cc1csc(N/N=C\c2ccc(N(C)C)cc2)n1 ?
Shn3 inh set2: 7; EBV LMP1 NFkB: 81*; Peg3 prom inh: -76; HIF-2a block: 3; MITF TRPM1 inh: -12; PAX8 reporter: -26

What do the screens show for `CCCCCCCCCCOC(=O)Cn1c(COc2ccc(OC)cc2)[n+](C)c2ccccc21`?
Shn3 inh set2: 94*!; EBV LMP1 NFkB: -4; Peg3 prom inh: 105*; HIF-2a block: -57; MITF TRPM1 inh: 85*

Results for C[C@@H]1CN([C@@H](C)CO)C(=O)c2cccc(NC(=O)Nc3ccc4c(c3)OCO4)c2O[C@@H]1CN(C)Cc1ccc(C(F)(F)F)cc1 ?
PAX8 reporter: 17

Results for N#CC(=C1C=CC(=NO)C(Cl)=C1)c1ccccc1 ?
Shn3 inh set2: 20; Peg3 prom inh: 39; HIF-2a block: -46; PAX8 reporter: 73*

Results for CCCCCn1c(=NC(=O)c2cccnc2)c(C#N)cc2c(=O)n3cccc(C)c3nc21 ?
Shn3 inh set2: -9; EBV LMP1 NFkB: -2; Peg3 prom inh: 56*; HIF-2a block: 20; MITF TRPM1 inh: 14; PAX8 reporter: -3

What do the screens show for `CC(C)C#Cc1cnc2c(c1)C(=O)N([C@H](C)CO)C[C@H](C)[C@@H](CN(C)C(=O)Cc1ccccn1)O2`?
PAX8 reporter: -18
